Data on 22 compounds can be found in PubChem BioAssay (Tox21).

Several values for one entry are separate records, joined by “and”; a condition that tells them apart may be missing. Equal entries are not always repeated. Records with an inconclusive call do not appear. Some compounds were tested as several samples or in several runs, with calls that do not always agree. Activity calls are given as the source filed them. Unless noted, calls come from the whole dose curve; as a rule, active = well fitted curve in the direction sought with a large enough effect in the repeat runs; inconclusive = weak or mixed curves; inactive = no such curve, though single readings can be large; an effect the other way counts as inactive or inconclusive.

For assay [1], the target named is Thyrotropin-releasing hormone receptor (Homo sapiens) (UniProt P34981). Briefly: qHTS assay to identify small molecule agonists of the thyrotropin-releasing hormone receptor (TRHR) signaling pathway (AID 1346891; calls by dose curve; note: series mostly up to about 58 µM). The essentials: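 Agonist-mode intracellular calcium readout: kinetic fluorescence over 3 min at 1 s intervals after compound addition to TRHR-HEK293 cells (18 h seeded, 2 h dye-loaded at 37 C). Fifteen concentrations, triplicates.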
In general terms: qHTS replaces the single test concentration by a dilution series.

Assay [2] is described as follows: Human pregnane X receptor (PXR) small molecule agonists, qHTS cell viability counter screen (AID 1346977). Note: nearly all actives have a fitted effect of over 50% in size. Note: potency is the fitted concentration of half-maximal effect. The method in brief: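 Same-well viability read: CellTiter-Fluor added after 23 hr compound exposure, fluorescence measured 1 hr later. Cells were PXR-Luc HepG2 seeded at 2,000/well in 5% charcoal-stripped FBS medium, rested 5 hr before dosing at 37 C.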
The nature of assay [3]: Caspase-3/7 induction in HepG2 cells by small molecules, qHTS assay (AID 1346978). Note: nearly all actives have a fitted effect of over 15% in size. The essentials:
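Caspase-3/7 induction was measured by Caspase-Glo 3/7 luminescence (30 min, room temperature) after a 17 hr compound exposure of wild-type HepG2 cells seeded at 2,000 per well and pre-incubated 5 hr.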

Assay [4] is described as follows: Caspase-3/7 induction in CHO-K1 cells by small molecules, qHTS cell viability counter screen (AID 1346979). Note: nearly all actives have a fitted effect of over 35% in size. Note: potency is the fitted concentration of half-maximal effect. The essentials:
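Cytotoxicity counter screen: CellTiter-Fluor added to compound-treated wild-type CHO-K1 cells at 16 h (37C, 5% CO2), fluorescence measured 1 h later; same wells as caspase-3/7 measurement.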

Assay [5] in a line: Caspase-3/7 induction in CHO-K1 cells by small molecules, qHTS assay (AID 1346980). Note: nearly all actives have a fitted effect of over 15% in size. The method in brief: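 Luminescent Caspase-Glo 3/7 read (30min, room temperature) quantified apoptosis induction. Cells were wild-type CHO-K1, treated with compound for 17hr at 37 C and 5% CO2.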
Assay [6] can be described thus: Caspase-3/7 induction in HepG2 cells by small molecules, qHTS cell viability counter screen (AID 1346981). Note: nearly all actives have a fitted effect of over 30% in size. Note: potency is the fitted concentration of half-maximal effect. The essentials:
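After a 5-hr attachment period at 37 C and 5% CO2, wild-type HepG2 cells received compounds in DMSO. Sixteen hours later CellTiter-Fluor was dispensed and the fluorescent signal quantified after a further hour.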

Assay [7] has as its target Nuclear receptor subfamily 1 group I member 2 (Homo sapiens) (UniProt O75469). Briefly: Human pregnane X receptor (PXR) small molecule agonists, qHTS assay (AID 1346982). Note: nearly all actives have a fitted effect of over 35% in size. Note: potency is the fitted concentration of half-maximal effect. The essentials:
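Tox21 qHTS; PXR-Luc HepG2; compounds pinned from DMSO; 24 hr, 37 C; ONE-Glo luciferase detection, 30 min room temperature.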

Assay [8] concerns the target Cytochrome P450 2D6 (Homo sapiens) (UniProt P10635). In words: Cytochrome P450 Family 2 Subfamily D Member 6 (CYP2D6) small molecule antagonists: luciferase reporter qHTS assay (AID 1671196). Note: nearly all actives have a fitted effect of over 50% in size. Note: potency is the fitted concentration of half-maximal effect. The method in brief:
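Room-temperature luminescent CYP2D6 activity assay: compound preincubated 10 min with enzyme–substrate mix, NADPH-initiated reaction 1 h, detection reagent 20 min before reading.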
(A reporter such as luciferase makes a cellular process visible.)

The target of assay [9] is Nuclear receptor subfamily 1 group I member 2 (Rattus norvegicus) (UniProt Q9R1A7). In words: Rat pregnane X receptor (rPXR) activation by small molecules, qHTS assay (AID 1346983). Note: nearly all actives have a fitted effect of over 20% in size. The settings on record: rPXR luciferase reporter cells, One-Glo luminescence, 24 h; max activation: stronger effect = higher value. The essentials:
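Luminescent readout (One-Glo luciferase, 30 min room temperature) followed 24 hr compound treatment at 37 C of rPXR cells plated 2,000 per well and preincubated 5hr; qHTS format with compounds delivered in DMSO.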

The target in assay [10] is Nuclear receptor subfamily 1 group I member 2 (Homo sapiens) (UniProt O75469). In words: Human pregnane X receptor (PXR) activation by small molecules, qHTS assay (AID 1346985). Note: nearly all actives have a fitted effect of over 40% in size. Note: potency is the fitted concentration of half-maximal effect. The essentials: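 DPX-2 cells (HepG2 co-transfected with a PXR response element and a CYP3A4-promoter luciferase construct) were seeded at 2,000 per well, rested 5 hr at 37C, then exposed to DMSO-dissolved compounds for 24 hr. Activation was read as luciferase luminescence.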
% is set by controls: 0 for no effect and ±100 for the full control effect.

Chain of Nuclear receptor subfamily 1 group I member 2 (Homo sapiens) (O75469 whole entry, looked up): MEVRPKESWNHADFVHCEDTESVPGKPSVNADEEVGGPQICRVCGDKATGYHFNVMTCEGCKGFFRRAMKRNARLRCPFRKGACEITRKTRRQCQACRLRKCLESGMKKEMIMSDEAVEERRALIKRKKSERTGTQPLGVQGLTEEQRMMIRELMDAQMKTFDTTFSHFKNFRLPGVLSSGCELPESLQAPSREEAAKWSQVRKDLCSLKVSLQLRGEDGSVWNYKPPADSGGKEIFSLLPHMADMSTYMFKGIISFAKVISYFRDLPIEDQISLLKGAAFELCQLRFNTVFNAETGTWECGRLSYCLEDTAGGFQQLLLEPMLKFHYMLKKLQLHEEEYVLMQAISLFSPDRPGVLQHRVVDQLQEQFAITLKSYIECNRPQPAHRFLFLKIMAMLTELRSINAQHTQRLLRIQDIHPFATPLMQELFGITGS
Chain of Thyrotropin-releasing hormone receptor (Homo sapiens) (P34981 whole entry, looked up): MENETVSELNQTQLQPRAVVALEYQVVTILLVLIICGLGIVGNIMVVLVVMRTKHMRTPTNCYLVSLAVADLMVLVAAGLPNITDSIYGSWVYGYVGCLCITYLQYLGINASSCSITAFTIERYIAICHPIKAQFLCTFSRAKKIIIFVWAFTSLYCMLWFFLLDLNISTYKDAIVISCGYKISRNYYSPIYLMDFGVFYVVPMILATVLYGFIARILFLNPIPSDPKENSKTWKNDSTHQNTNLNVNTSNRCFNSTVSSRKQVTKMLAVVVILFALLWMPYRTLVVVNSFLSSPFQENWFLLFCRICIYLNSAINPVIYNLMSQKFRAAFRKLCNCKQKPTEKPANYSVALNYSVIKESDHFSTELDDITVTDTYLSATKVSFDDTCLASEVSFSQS
Chain of Cytochrome P450 2D6 (Homo sapiens) (P10635 whole entry, looked up): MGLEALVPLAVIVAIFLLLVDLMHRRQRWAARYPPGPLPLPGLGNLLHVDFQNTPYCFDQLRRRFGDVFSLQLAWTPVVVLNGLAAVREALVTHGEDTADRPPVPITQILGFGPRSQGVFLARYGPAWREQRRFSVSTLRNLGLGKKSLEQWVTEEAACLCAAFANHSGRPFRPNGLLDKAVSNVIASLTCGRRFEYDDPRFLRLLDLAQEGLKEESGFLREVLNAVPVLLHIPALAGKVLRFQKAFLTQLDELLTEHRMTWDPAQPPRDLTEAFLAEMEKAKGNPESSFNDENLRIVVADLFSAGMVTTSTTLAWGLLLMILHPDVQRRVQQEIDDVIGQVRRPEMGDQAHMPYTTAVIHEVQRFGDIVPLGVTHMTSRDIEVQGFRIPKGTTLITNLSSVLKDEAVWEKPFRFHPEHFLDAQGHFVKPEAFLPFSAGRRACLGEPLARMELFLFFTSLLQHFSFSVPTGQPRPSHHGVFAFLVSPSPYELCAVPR
Chain of Nuclear receptor subfamily 1 group I member 2 (Rattus norvegicus) (Q9R1A7 whole entry, looked up): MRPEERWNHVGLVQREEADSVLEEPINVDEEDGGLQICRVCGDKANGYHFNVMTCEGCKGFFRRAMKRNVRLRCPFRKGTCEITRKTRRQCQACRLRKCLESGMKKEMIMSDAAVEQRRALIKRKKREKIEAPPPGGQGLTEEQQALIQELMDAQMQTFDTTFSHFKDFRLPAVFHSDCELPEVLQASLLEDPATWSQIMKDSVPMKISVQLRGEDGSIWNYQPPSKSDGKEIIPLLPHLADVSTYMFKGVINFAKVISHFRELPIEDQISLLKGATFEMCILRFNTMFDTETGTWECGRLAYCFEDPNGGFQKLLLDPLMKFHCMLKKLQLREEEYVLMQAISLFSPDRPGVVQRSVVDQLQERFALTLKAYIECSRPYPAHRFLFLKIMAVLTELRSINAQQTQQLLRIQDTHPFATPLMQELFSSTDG

In the case of `C=CC(C)(CCC=C(C)C)OC(C)=O` (centres undefined), the Potency result in assay [1], in [2], in [3], in assay [4], in [5] and in assay [6] was “inactive” each time. In addition, the Potency entry in assay [7] and in [8] was “inactive” each time.
As to `CCCCNS(=O)(=O)c1ccccc1`, the Potency result in assay [1], in assay [2], in [3], in assay [4], in [5] and in assay [6] was “inactive” throughout. Also, in assay [8], the Potency entry is “inactive”.
For `CN1C(C(=O)Nc2ccccn2)=C(O)c2ccccc2S1(=O)=O`, the Potency entry in assay [1], in assay [2], in [3], in [4], in assay [5] and in [6] was “inactive” each time. Besides, in assay [10], the Potency entry was “inactive”. Also, the max activation in assay [9] is -2.52% (inactive). The Potency in assay [8] was 40.3 µM (active) and inactive.
Consider `O=P(O)(O)O`, for which the Potency result in assay [1], in [2], in assay [3], in [4], in assay [5] and in assay [6] was “inactive” in each case. In addition, the max activation in assay [9] is -4.8% (inactive).
As for `CCCCc1oc2ccccc2c1C(=O)c1cc(I)c(OCCN(CC)CC)c(I)c1`, the Potency entry in assay [1] and in [5] was “inactive” throughout. The Potency was 43.6 µM (active) and 26.6 µM (active) in [2]; 48.9 µM (active) in [4]; 48.9 µM (active) in assay [6]; 3.09 µM (active) and 4.22 µM (active) in assay [7].
On to `CCCCC/C=C/C=C/C=O`, for which the Potency entry in assay [1], in assay [2], in assay [3], in assay [5] and in assay [6] was “inactive” in each case. Also, the Potency result in assay [4] was “inactive and 61.1 µM (active)”; in [7], “inactive and 61.1 µM (active)”; in [8], “inactive and 35.6 µM (active)”.
Regarding `OCCO`, the Potency entry in assay [1], in assay [2], in assay [3], in assay [4], in assay [5] and in assay [6] was “inactive” in each case. For the same compound, in assay [7], the Potency result is “inactive”. Further, the Potency in assay [8] is 34.6 µM (active) and inactive.
Consider `Brc1cc(Oc2cc(Br)c(Br)c(Br)c2Br)c(Br)c(Br)c1Br`, for which the Potency entry in assay [1], in [2], in assay [3], in assay [4], in assay [5] and in assay [6] was “inactive” throughout. For the same compound, in assay [8], the Potency entry is “inactive”. Besides, in assay [7], the Potency was 9.73 µM (active).
In the case of `O=Cc1ccccc1O`, the Potency result in assay [1], in assay [2], in [3], in [4], in assay [5] and in assay [6] was “inactive” in each case. Besides, the Potency entry in assay [7] and in assay [8] was “inactive” in each case.
With `CCOCCOCCO`, the Potency entry in [1], in assay [2], in assay [3], in assay [4], in assay [5] and in assay [6] was “inactive” in each case. The Potency entry in assay [7] and in [8] was “inactive” throughout.
For the compound `Cc1c(OCC(F)(F)F)ccnc1CS(=O)c1nc2ccccc2[nH]1` (centres undefined), the Potency entry in assay [1], in assay [2], in assay [3], in assay [5] and in assay [6] was “inactive” throughout. For the same compound, the Potency in [8] was 2.83 µM (active) and 1.23 µM (active).
For `c1ccncc1`, the Potency result in assay [1], in [2], in [3], in assay [4], in assay [5] and in assay [6] was “inactive” throughout. Further, the Potency entry in assay [7] and in assay [8] was “inactive” throughout.
On to `C=C(C)C(=O)OCCOC(=O)C(=C)C`, for which the Potency entry in assay [1], in assay [2], in assay [3], in [4], in assay [5] and in assay [6] was “inactive” in each case. In addition, the Potency entry in assay [7] and in assay [8] was “inactive” throughout.
For the compound `CCC(C)c1ccccc1O` (centres undefined), the Potency entry in assay [1], in assay [2], in assay [3], in assay [4], in [5] and in assay [6] was “inactive” in each case. In addition, the Potency entry in assay [7] and in assay [8] was “inactive” each time.
As for `COC(=O)c1ccccc1`, the Potency result in [1], in assay [2], in [3], in assay [4], in assay [5] and in assay [6] was “inactive” in each case. In addition, the Potency entry in assay [7] and in assay [8] was “inactive” in each case.
For `COC(=O)Nc1nc2ccc(S(=O)c3ccccc3)cc2[nH]1` (centres undefined), the Potency entry in [1], in [2], in [3], in [5], in assay [6] and in assay [8] was “inactive” in each case. The Potency was 8.41 µM (active) in [4]; 68.5 µM (active) and 8.41 µM (active) in assay [7].
Regarding `O=c1oc(=O)c2cc3c(=O)oc(=O)c3cc12`, the Potency result in assay [1], in assay [2], in [3], in assay [4], in assay [5] and in assay [6] was “inactive” each time. For the same compound, in [8], the Potency result is “inactive”.
In the case of `c1ccc2cc(Nc3ccc(Nc4ccc5ccccc5c4)cc3)ccc2c1`, the Potency result in assay [1], in [2], in [3], in [4], in assay [5] and in assay [6] was “inactive” in each case. Further, the Potency entry in assay [7] and in [8] was “inactive” each time.
For the compound `CC(C)OC=O`, the Potency result in assay [1], in [2], in [3], in [4], in [5] and in [6] was “inactive” each time. Moreover, the Potency entry in assay [7] and in [8] was “inactive” each time.
For `c1cc(N(CC2CO2)CC2CO2)ccc1OCC1CO1` (centres undefined), the Potency entry in assay [1] and in assay [5] was “inactive” in each case. For the same compound, the Potency in assay [2] is 61.1 µM (active); in [4], 48.6 µM (active) and 27.3 µM (active); in assay [6], 54.5 µM (active) and 27.3 µM (active); in [7], 48.6 µM (active) and 24.3 µM (active); in assay [8], 56.4 µM (active).
For `COc1cc([C@@H]2c3cc4c(cc3[C@H](O)[C@H]3COC(=O)[C@H]23)OCO4)cc(OC)c1OC`, the Potency result in assay [1], in [2], in assay [3], in assay [5] and in assay [8] was “inactive” in each case. Besides, the Potency in assay [4] is 8.6 nM (active) and 21.1 nM (active); in assay [7] it was 0.0485 µM (active); in [10], 14.1 µM (active).
In the case of `C/C=C/C(=O)O`, the Potency result in [1], in assay [2], in [3], in assay [4], in assay [5] and in assay [6] was “inactive” in each case. Further, the Potency result in [7] and in assay [8] was “inactive” throughout.
